Assay results as given in ChEMBL document CHEMBL1961873, “Compounds: GSK PKIS; Assays: Nanosyn kinase panel” (2012).

Legend:
[1] = biological target: Platelet-derived growth factor receptor beta (Homo sapiens) (UniProt P09619); conditions: at 1 µM;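 further: each value is a mean percent inhibition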
[2] = biological target: Tyrosine-protein kinase FRK (Homo sapiens) (UniProt P42685); conditions: at 0.1 µM
[3] = biological target: Tyrosine-protein kinase FRK (Homo sapiens) (UniProt P42685); conditions: at 1 µM
[4] = biological target: Protein-tyrosine kinase 2-beta (Homo sapiens) (UniProt Q14289); conditions: at 0.1 µM
[5] = biological target: Protein-tyrosine kinase 2-beta (Homo sapiens) (UniProt Q14289); conditions: at 1 µM
[6] = biological target: Proto-oncogene tyrosine-protein kinase receptor Ret (Homo sapiens) (UniProt P07949); conditions: at 0.1 µM
[7] = biological target: Proto-oncogene tyrosine-protein kinase receptor Ret (Homo sapiens) (UniProt P07949); conditions: at 1 µM
[8] = test system: Proto-oncogene tyrosine-protein kinase receptor Ret (Homo sapiens), P07949 [V804L]; conditions: at 0.1 µM
[9] = test system: Proto-oncogene tyrosine-protein kinase receptor Ret (Homo sapiens), P07949 [V804L]; conditions: at 1 µM
[10] = test system: Proto-oncogene tyrosine-protein kinase receptor Ret (Homo sapiens), P07949 [Y791F]; conditions: at 0.1 µM
[11] = test system: Proto-oncogene tyrosine-protein kinase receptor Ret (Homo sapiens), P07949 [Y791F]; conditions: at 1 µM
[12] = biological target: Macrophage-stimulating protein receptor (Homo sapiens) (UniProt Q04912); conditions: at 0.1 µM
[13] = biological target: Macrophage-stimulating protein receptor (Homo sapiens) (UniProt Q04912); conditions: at 1 µM
[14] = biological target: Proto-oncogene tyrosine-protein kinase ROS (Homo sapiens) (UniProt P08922); conditions: at 0.1 µM
[15] = biological target: Proto-oncogene tyrosine-protein kinase ROS (Homo sapiens) (UniProt P08922); conditions: at 1 µM
[16] = biological target: Proto-oncogene tyrosine-protein kinase Src (Homo sapiens) (UniProt P12931); conditions: at 0.1 µM
[17] = biological target: Proto-oncogene tyrosine-protein kinase Src (Homo sapiens) (UniProt P12931); conditions: at 1 µM
[18] = biological target: Tyrosine-protein kinase Srms (Homo sapiens) (UniProt Q9H3Y6); conditions: at 0.1 µM
[19] = biological target: Tyrosine-protein kinase Srms (Homo sapiens) (UniProt Q9H3Y6); conditions: at 1 µM
[20] = biological target: Tyrosine-protein kinase SYK (Homo sapiens) (UniProt P43405); conditions: at 0.1 µM;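 further: reported percentages are mean inhibition values for SYK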

Proto-oncogene tyrosine-protein kinase ROS (Homo sapiens), sequence (P08922 whole entry): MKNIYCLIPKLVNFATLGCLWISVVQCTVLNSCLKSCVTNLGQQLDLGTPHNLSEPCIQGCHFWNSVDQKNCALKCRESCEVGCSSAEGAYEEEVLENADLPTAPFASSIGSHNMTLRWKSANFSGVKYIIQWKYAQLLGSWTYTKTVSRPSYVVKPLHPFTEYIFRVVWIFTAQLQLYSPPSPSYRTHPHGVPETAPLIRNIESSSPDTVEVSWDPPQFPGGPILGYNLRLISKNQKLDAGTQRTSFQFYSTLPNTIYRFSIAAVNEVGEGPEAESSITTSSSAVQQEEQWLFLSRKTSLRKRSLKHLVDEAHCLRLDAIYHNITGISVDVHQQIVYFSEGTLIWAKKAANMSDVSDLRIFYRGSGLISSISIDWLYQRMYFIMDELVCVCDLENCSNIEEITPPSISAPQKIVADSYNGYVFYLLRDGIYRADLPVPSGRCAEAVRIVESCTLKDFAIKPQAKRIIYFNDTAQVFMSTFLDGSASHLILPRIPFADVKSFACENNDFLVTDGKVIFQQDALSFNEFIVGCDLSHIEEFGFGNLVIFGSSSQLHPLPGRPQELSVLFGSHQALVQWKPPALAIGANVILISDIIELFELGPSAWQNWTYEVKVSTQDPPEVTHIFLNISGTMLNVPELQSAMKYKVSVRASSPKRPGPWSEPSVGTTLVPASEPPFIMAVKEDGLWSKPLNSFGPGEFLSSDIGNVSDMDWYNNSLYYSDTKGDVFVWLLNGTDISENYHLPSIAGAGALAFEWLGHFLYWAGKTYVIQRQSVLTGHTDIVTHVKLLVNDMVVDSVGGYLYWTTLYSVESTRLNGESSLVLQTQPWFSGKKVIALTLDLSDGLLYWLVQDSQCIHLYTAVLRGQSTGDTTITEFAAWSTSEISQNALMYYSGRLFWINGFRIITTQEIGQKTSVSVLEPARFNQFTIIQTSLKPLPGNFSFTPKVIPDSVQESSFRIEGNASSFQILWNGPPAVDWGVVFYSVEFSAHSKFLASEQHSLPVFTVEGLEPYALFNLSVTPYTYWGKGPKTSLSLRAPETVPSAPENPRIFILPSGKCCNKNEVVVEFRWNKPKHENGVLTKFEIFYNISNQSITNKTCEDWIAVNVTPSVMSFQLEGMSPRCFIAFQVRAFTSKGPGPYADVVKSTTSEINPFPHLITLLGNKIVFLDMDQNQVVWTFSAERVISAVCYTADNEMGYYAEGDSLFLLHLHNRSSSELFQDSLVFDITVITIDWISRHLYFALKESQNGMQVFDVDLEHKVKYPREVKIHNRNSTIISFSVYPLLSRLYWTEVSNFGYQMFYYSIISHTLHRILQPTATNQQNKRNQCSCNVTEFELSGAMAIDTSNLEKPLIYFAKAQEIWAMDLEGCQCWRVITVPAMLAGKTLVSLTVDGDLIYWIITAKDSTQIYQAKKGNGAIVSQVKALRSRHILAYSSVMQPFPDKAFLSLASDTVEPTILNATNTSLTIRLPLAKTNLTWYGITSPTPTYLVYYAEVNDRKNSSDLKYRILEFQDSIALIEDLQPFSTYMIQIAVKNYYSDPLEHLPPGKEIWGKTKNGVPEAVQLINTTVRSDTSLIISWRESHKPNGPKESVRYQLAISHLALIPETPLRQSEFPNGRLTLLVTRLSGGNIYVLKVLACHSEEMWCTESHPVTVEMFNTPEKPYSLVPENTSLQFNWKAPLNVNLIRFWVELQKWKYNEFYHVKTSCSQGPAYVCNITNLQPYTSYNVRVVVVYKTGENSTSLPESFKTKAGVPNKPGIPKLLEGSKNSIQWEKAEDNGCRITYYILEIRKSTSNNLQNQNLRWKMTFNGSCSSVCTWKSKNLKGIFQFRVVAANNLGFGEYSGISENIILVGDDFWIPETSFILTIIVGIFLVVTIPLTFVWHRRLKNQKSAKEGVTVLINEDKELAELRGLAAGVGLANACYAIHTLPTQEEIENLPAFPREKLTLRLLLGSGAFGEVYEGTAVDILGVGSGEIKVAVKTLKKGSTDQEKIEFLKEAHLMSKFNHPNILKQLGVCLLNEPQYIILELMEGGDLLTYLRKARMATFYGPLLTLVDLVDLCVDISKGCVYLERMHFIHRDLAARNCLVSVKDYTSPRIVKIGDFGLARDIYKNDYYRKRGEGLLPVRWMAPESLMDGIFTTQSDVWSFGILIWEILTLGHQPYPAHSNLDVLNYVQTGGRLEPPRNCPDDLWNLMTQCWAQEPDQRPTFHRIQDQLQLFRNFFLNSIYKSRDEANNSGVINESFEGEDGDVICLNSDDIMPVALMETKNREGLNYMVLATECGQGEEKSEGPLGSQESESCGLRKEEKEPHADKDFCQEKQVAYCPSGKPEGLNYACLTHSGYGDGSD
Platelet-derived growth factor receptor beta (Homo sapiens), sequence (P09619 whole entry): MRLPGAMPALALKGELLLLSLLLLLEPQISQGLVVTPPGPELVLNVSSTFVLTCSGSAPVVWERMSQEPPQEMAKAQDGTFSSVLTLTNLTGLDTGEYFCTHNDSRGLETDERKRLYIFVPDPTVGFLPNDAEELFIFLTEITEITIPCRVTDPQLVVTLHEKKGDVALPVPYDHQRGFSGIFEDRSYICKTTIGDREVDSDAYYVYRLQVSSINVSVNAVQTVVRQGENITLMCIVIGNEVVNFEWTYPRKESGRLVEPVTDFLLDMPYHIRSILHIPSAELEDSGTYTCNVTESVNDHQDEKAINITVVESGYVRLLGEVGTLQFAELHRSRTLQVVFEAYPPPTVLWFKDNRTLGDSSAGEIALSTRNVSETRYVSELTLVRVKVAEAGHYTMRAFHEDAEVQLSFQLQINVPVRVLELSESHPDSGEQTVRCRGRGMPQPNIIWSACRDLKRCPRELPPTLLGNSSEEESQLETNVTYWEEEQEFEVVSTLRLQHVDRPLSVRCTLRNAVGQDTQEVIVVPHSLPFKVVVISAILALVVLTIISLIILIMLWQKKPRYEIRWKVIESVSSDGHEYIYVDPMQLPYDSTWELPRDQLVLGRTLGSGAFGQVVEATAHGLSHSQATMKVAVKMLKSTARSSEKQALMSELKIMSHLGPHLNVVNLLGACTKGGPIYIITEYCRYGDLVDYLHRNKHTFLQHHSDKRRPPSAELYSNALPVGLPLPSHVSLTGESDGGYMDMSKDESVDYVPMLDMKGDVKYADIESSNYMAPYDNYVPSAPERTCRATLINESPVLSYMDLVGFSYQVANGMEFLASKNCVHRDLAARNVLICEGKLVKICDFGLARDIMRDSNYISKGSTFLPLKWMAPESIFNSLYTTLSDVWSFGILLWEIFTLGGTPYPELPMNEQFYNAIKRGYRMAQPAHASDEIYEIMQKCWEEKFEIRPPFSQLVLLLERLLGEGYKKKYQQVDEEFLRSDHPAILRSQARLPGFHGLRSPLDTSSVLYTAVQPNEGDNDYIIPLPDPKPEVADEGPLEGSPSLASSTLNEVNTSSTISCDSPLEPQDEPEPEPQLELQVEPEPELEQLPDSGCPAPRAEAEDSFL
Proto-oncogene tyrosine-protein kinase receptor Ret (Homo sapiens), P07949 [Y791F], sequence (P07949 whole entry Y791F): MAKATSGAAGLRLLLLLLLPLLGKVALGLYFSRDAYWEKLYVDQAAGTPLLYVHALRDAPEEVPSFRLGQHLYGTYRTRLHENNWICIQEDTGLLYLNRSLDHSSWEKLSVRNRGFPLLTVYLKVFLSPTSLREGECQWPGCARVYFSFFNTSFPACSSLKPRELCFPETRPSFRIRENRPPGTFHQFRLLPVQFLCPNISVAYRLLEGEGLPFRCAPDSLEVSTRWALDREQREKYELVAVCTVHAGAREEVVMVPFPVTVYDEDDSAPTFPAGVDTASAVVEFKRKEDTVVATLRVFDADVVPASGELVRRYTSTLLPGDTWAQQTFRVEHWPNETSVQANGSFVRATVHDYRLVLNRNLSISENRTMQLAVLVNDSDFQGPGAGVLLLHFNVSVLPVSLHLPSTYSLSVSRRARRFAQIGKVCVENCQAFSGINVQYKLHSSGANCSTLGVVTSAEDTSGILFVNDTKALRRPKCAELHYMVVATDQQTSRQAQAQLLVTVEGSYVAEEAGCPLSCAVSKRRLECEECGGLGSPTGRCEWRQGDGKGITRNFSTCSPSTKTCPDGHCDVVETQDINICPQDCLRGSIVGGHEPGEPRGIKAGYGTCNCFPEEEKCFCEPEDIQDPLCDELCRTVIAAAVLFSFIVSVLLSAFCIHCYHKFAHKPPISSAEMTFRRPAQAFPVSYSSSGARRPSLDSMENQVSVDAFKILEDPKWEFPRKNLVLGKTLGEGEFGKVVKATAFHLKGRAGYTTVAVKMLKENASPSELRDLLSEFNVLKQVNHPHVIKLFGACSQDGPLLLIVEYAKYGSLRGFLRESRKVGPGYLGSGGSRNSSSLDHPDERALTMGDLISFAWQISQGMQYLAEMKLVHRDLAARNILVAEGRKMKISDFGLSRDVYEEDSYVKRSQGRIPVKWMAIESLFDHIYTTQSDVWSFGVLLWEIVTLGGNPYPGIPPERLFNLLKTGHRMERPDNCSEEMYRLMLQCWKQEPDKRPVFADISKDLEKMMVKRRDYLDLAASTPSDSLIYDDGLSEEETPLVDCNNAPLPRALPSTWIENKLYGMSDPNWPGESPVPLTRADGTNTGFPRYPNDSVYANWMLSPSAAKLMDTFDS
Proto-oncogene tyrosine-protein kinase receptor Ret (Homo sapiens), sequence (P07949 whole entry): as the sequence (P07949 whole entry Y791F) above, with F791Y counted along it
Tyrosine-protein kinase Srms (Homo sapiens), sequence (Q9H3Y6 whole entry): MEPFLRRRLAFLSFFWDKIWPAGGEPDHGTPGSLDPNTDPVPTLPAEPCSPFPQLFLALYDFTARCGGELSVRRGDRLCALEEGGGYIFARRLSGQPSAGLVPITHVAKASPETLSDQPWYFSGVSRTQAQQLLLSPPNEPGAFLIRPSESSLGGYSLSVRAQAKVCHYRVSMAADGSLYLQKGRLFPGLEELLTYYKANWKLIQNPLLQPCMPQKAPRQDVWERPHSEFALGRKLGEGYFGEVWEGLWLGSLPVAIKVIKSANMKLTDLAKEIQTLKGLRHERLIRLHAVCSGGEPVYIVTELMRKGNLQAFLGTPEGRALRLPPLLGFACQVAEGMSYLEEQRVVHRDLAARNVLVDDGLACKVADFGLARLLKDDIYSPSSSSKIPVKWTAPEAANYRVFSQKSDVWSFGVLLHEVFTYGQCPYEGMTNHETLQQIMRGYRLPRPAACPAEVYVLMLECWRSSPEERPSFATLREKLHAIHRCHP
Proto-oncogene tyrosine-protein kinase receptor Ret (Homo sapiens), P07949 [V804L], sequence (P07949 whole entry V804L): as the sequence (P07949 whole entry Y791F) above, with F791Y, V804L counted along it

Fc1cccc(COc2ccc(Nc3ncnc4sc(-c5ccco5)cc34)cc2Cl)c1 was tested, and the inhibition [1] was 15%, the inhibition [2] was 4.23% and the inhibition [3] was 3.25%. The inhibition [4] was 6.41%, the inhibition [5] was 5.02% and the inhibition [6] was 3.58%. It also gave an inhibition [7] of 5.02%, an inhibition [8] of 5.96% and an inhibition [9] of 11.1%. The inhibition [10] was 8.01%, the inhibition [11] was 6.83% and the inhibition [12] was -0.84%. The inhibition [13] was 3.24%, the inhibition [14] was 1.53% and the inhibition [15] was 8.29%. It also gave an inhibition [16] of 7.3%, an inhibition [17] of 6.58% and an inhibition [18] of -3.52%. It also gave an inhibition [19] of -1.36% and an inhibition [20] of -3.2%.

With COc1cccc(-c2c[nH]c3c(N/N=C/c4ccncc4)ncnc23)c1 the inhibition [1] was 81.1%, the inhibition [2] was 1.61% and the inhibition [3] was 3.28%. The inhibition [4] was 2.76%, the inhibition [5] was 9.78% and the inhibition [6] was 10.7%. The inhibition [7] was 37.9%, the inhibition [8] was 7.65% and the inhibition [9] was 30.7%. It also gave an inhibition [10] of 10.2%, an inhibition [11] of 39.7% and an inhibition [12] of 9.37%. It also gave an inhibition [13] of 42.4%, an inhibition [14] of 4.61% and an inhibition [15] of 14.4%. The inhibition [16] was 29.8%, the inhibition [17] was 77.3% and the inhibition [18] was 1.92%. It also gave an inhibition [19] of 11.8% and an inhibition [20] of -4.09%.

Compound COc1cc2ncn(-c3cc(OCc4ccccc4C(F)(F)F)c(C(=O)N(C)C)s3)c2cc1OC has an inhibition [1] of 34.4%, an inhibition [2] of 0.68% and an inhibition [3] of -0.25%. For the same compound, the inhibition [4] was -0.29%, the inhibition [5] was -5.44% and the inhibition [6] was 3.06%. It also gave an inhibition [7] of 22.1%, an inhibition [8] of 0.43% and an inhibition [9] of 7.17%. The inhibition [10] was 1.87%, the inhibition [11] was 23.4% and the inhibition [12] was 1.82%. It also gave an inhibition [13] of -1.06%, an inhibition [14] of 1.8% and an inhibition [15] of 2.67%. The inhibition [16] was 0.91%, the inhibition [17] was 3.6% and the inhibition [18] was 1.16%. For the same compound, the inhibition [19] was 1.35% and the inhibition [20] was 4.44%.

In the case of CCNC(=O)O[C@H]1CN[C@H](C#Cc2cc3ncnc(Nc4ccc(OCc5cccc(F)c5)c(Cl)c4)c3s2)C1, the inhibition [1] is reported as 5.63%, the inhibition [2] is reported as 1.7% and the inhibition [3] is reported as 1.79%. The inhibition [4] was 9.03%, the inhibition [5] was 7.74% and the inhibition [6] was 2%. It also gave an inhibition [7] of 3.91%, an inhibition [8] of 2.16% and an inhibition [9] of 0.84%. For the same compound, the inhibition [10] was 1.93%, the inhibition [11] was 2.83% and the inhibition [12] was 3.96%. It also gave an inhibition [13] of 3.52%, an inhibition [14] of 4.68% and an inhibition [15] of 3.52%. The inhibition [16] was 0.25%, the inhibition [17] was 6.91% and the inhibition [18] was -0.91%. For the same compound, the inhibition [19] was -2.79% and the inhibition [20] was -1.96%.

With NS(=O)(=O)c1ccc(Nc2ncc(-c3ccccc3)o2)cc1 the inhibition [1] was 46.6%, the inhibition [2] was 1.2% and the inhibition [3] was 1.36%. For the same compound, the inhibition [4] was 10.6%, the inhibition [5] was 19.8% and the inhibition [6] was 3.66%. For the same compound, the inhibition [7] was 7.66%, the inhibition [8] was 3.57% and the inhibition [9] was 10%. For the same compound, the inhibition [10] was 0.77%, the inhibition [11] was 7.3% and the inhibition [12] was 4%. For the same compound, the inhibition [13] was 6.45%, the inhibition [14] was 3.2% and the inhibition [15] was 13.1%. The inhibition [16] was 1.97%, the inhibition [17] was 18.3% and the inhibition [18] was -0.76%. The inhibition [19] was 0.22% and the inhibition [20] was 3.95%.

Compound c1cc(-c2cnn3nc(N4CCOCC4)ccc23)nc(NC2CC2)n1 has an inhibition [1] of 51.7%, an inhibition [2] of 1.71% and an inhibition [3] of 1.99%. The inhibition [4] was 15.8%, the inhibition [5] was 15.4% and the inhibition [6] was 5.62%. The inhibition [7] was 15.6%, the inhibition [8] was 3.15% and the inhibition [9] was 8.37%. For the same compound, the inhibition [10] was 6.04%, the inhibition [11] was 16.2% and the inhibition [12] was -1.82%. For the same compound, the inhibition [13] was 1.76%, the inhibition [14] was 5.66% and the inhibition [15] was 23.7%. For the same compound, the inhibition [16] was 10.1%, the inhibition [17] was 8.4% and the inhibition [18] was 0.68%. It also gave an inhibition [19] of -0.4% and an inhibition [20] of 3.54%.

Work on COc1cccc(-n2ncc3c(N/N=C/c4ccc(F)cc4)ncnc32)c1 yielded an inhibition [1] of 45.3%, an inhibition [2] of 4.95% and an inhibition [3] of 1.58%. The inhibition [4] was 8.88%, the inhibition [5] was 13.6% and the inhibition [6] was 5.24%. It also gave an inhibition [7] of 14.9%, an inhibition [8] of 2.47% and an inhibition [9] of 7.65%. For the same compound, the inhibition [10] was 1.26%, the inhibition [11] was 18.6% and the inhibition [12] was 3.4%. The inhibition [13] was 13.7%, the inhibition [14] was 3.85% and the inhibition [15] was 8.02%. It also gave an inhibition [16] of 14.6%, an inhibition [17] of 49.2% and an inhibition [18] of -1.01%. The inhibition [19] was 3.9% and the inhibition [20] was -4.34%.

In the case of CCCN1CCC(c2ccc(Nc3nc(Nc4cc(F)ccc4C(N)=O)c4cc[nH]c4n3)c(OC)c2)CC1, the inhibition [1] is reported as 54.5%, the inhibition [2] is reported as 4.23% and the inhibition [3] is reported as 19.3%. It also gave an inhibition [4] of 94.9%, an inhibition [5] of 96.8% and an inhibition [6] of 9.07%. For the same compound, the inhibition [7] was 28.1%, the inhibition [8] was 9.84% and the inhibition [9] was 51.4%. The inhibition [10] was 10%, the inhibition [11] was 35.8% and the inhibition [12] was 8.19%. It also gave an inhibition [13] of 8.86%, an inhibition [14] of 60.7% and an inhibition [15] of 81.3%. The inhibition [16] was -0.59%, the inhibition [17] was 15.3% and the inhibition [18] was 1.02%. The inhibition [19] was 14.8% and the inhibition [20] was -9.2%.

For NC(=O)c1sc(-n2cnc3ccc(C(F)(F)F)cc32)cc1OCc1ccccc1Br, the inhibition [1] was 7.98%, the inhibition [2] was 2.51% and the inhibition [3] was 2.35%. It also gave an inhibition [4] of 9.64%, an inhibition [5] of 12.8% and an inhibition [6] of 1.18%. For the same compound, the inhibition [7] was 4.33%, the inhibition [8] was 2.41% and the inhibition [9] was 3.36%. The inhibition [10] was 3.67%, the inhibition [11] was 11.1% and the inhibition [12] was 4.35%. For the same compound, the inhibition [13] was 5.41%, the inhibition [14] was 3.4% and the inhibition [15] was 9.36%. It also gave an inhibition [16] of 1.66%, an inhibition [17] of 10.1% and an inhibition [18] of -1.61%. It also gave an inhibition [19] of -2.09% and an inhibition [20] of -5.63%.

In the case of CCN1CCC(CC(=O)Nc2n[nH]c3nnc(-c4cccc(F)c4F)cc23)CC1, the inhibition [1] is reported as 5.87%, the inhibition [2] is reported as 0.59% and the inhibition [3] is reported as -2.06%. For the same compound, the inhibition [4] was 2.01%, the inhibition [5] was 2.8% and the inhibition [6] was 3.04%. The inhibition [7] was 1.36%, the inhibition [8] was 3.31% and the inhibition [9] was 3.73%. It also gave an inhibition [10] of 4.22%, an inhibition [11] of 6.9% and an inhibition [12] of -3.31%. The inhibition [13] was 1.81%, the inhibition [14] was 1.13% and the inhibition [15] was 3.93%. For the same compound, the inhibition [16] was 5.1%, the inhibition [17] was 0.53% and the inhibition [18] was -0.09%. It also gave an inhibition [19] of 0.68% and an inhibition [20] of -0.02%.

Work on CCCN(CCS(C)(=O)=O)Cc1ccc(-c2ccc3ncnc(Nc4ccc(OCc5cccc(F)c5)c(Cl)c4)c3c2)o1 yielded an inhibition [1] of 8.69%, an inhibition [2] of 0.49% and an inhibition [3] of 2.46%. For the same compound, the inhibition [4] was 3.28%, the inhibition [5] was -1.09% and the inhibition [6] was 4.68%. The inhibition [7] was 7.59%, the inhibition [8] was 1.01% and the inhibition [9] was 5.01%. The inhibition [10] was 2.4%, the inhibition [11] was 2.22% and the inhibition [12] was 2.96%. For the same compound, the inhibition [13] was 4.1%, the inhibition [14] was 2.72% and the inhibition [15] was 6.67%. The inhibition [16] was 3.8%, the inhibition [17] was 6.22% and the inhibition [18] was 1.1%. For the same compound, the inhibition [19] was 2.29% and the inhibition [20] was -1.64%.

Work on N#Cc1c(NC(=O)CN2CCOCC2)sc2c1CCCC2 yielded an inhibition [1] of 8.2%, an inhibition [2] of 2.9% and an inhibition [3] of 1.5%. For the same compound, the inhibition [4] was 9.37%, the inhibition [5] was 14.3% and the inhibition [6] was 4.27%. It also gave an inhibition [7] of 7.18%, an inhibition [8] of 1.54% and an inhibition [9] of 8.77%. The inhibition [10] was 5.41%, the inhibition [11] was 8.63% and the inhibition [12] was -0.19%. The inhibition [13] was 6.37%, the inhibition [14] was 6.7% and the inhibition [15] was 13%. It also gave an inhibition [16] of -1.56%, an inhibition [17] of 7.9% and an inhibition [18] of -1.35%. The inhibition [19] was 0.73% and the inhibition [20] was -0.42%.

For CCn1c(-c2nonc2N)nc2c(C#CC(C)(C)O)ncc(OC3CCNCC3)c21, the inhibition [1] was 41.1%, the inhibition [2] was 0.94% and the inhibition [3] was 2.25%. For the same compound, the inhibition [4] was 6.98%, the inhibition [5] was 45.3% and the inhibition [6] was 4.43%. It also gave an inhibition [7] of 10.3%, an inhibition [8] of 1.1% and an inhibition [9] of 4.05%. The inhibition [10] was 1.51%, the inhibition [11] was 17.1% and the inhibition [12] was -2.24%. It also gave an inhibition [13] of 0.48%, an inhibition [14] of 7.34% and an inhibition [15] of 6.9%. For the same compound, the inhibition [16] was 7.32%, the inhibition [17] was 11.4% and the inhibition [18] was 0.02%. It also gave an inhibition [19] of 1.37% and an inhibition [20] of 2.08%.
